# Data as given in PubChem BioAssay AID686960 (The Scripps Research Institute Molecular Screening Center, 2013).
# Some of the results follow. Values without a mark were called inactive. No stated cut-off is given here; in the data, active means IC50 below about 10 µM; inactive means the rest.
# Assay: dye displacement from CAG DNA duplex – biochemical, fluorescence, TO-PRO-1 dye, counter-screen for rCAG RNA repeat binder project, dose response (AID 686960)
# Details: DNA CAG/GTC duplex TO-PRO-1 dye displacement fluorescence
compound,measurement,value
O=C1CC(=O)N(Cc2ccccc2)C(=O)N1CCCCCCN1C(=O)CC(=O)N(Cc2ccccc2)C1=O,IC50,11.5 µM
